Data: PubChem BioAssay AID1159580 (chemical genetic matrix, 2015)
The whole screen tested about 5,500 compounds, of which about 2,000 (36%) were called active. Roughly 18% stayed inconclusive and do not appear here. Rule as the data show it: active = normalized growth mostly below about 0.91 (no sharp cut-off); inconclusive = no clear call, values can overlap the other calls; inactive = mostly above about 0.92. The list shows a part of the results.

Experiment: chemical genetic growth profiling, strain panel (AID 1159580);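 also: tested at 20 µM; growth read once vehicle control cultures reached saturation at 30 °C; 1 = growth at the plate median or of vehicle wells; lower values mean less growth of the strain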
Conditions: growth OD

Measured: normalized growth

CC(=O)O[C@H]1CC[C@@]2(C)C(=CCC3C2CC[C@@]2(C)C3CC[C@@H]2C(C)CCCC(C)C)C1 (stereo partly drawn)
inactive: S. cerevisiae deletion strains, locus YJR066W, strain TOR1, active compounds read low 0.96 | S. cerevisiae deletion strains, locus YKL009W, strain mrt4, active compounds read low 1.05 | S. cerevisiae deletion strains, locus YKL068W, active compounds read low 1 | S. cerevisiae deletion strains, locus YKL085W, strain MDH1 (second series), active compounds read low 1.01 | S. cerevisiae deletion strains, locus YKL085W, strain MDH1, active compounds read low 1.01 | S. cerevisiae deletion strains, locus YKL160W, strain elf1, active compounds read low 0.997 | S. cerevisiae deletion strains, locus YKL190W, strain CNB1, active compounds read low 1.01 | S. cerevisiae deletion strains, locus YKR001C, strain vps1, active compounds read low 1.06 | S. cerevisiae deletion strains, locus YKR026C, strain gcn3, active compounds read low 0.991 | S. cerevisiae deletion strains, locus YKR091W, strain srl3, active compounds read low 0.998 | S. cerevisiae deletion strains, locus YLL001W, strain dnm1, active compounds read low 0.997 | S. cerevisiae deletion strains, locus YLL026W, active compounds read low 0.995 | S. cerevisiae deletion strains, locus YLL041C, strain sdh2, active compounds read low 0.995 | S. cerevisiae deletion strains, locus YLR027C, strain aat2, active compounds read low 0.979 | S. cerevisiae deletion strains, locus YLR039C, strain RIC1, active compounds read low 1.08 | S. cerevisiae deletion strains, locus YLR058C, strain SHM2, active compounds read low 1.01 | S. cerevisiae deletion strains, locus YLR102C, strain apc9, active compounds read low 1.01 | S. cerevisiae deletion strains, locus YLR113W, strain HOG1, active compounds read low 0.95 | S. cerevisiae deletion strains, locus YLR221C, strain rsa3, active compounds read low 0.979 | S. cerevisiae deletion strains, locus YLR258W, strain gsy2, active compounds read low 1.01 | S. cerevisiae deletion strains, locus YLR262C, strain YPT6 (second series), active compounds read low 1.01 | S. cerevisiae deletion strains, locus YLR262C, strain YPT6, active compounds read low 1.14 | S. cerevisiae deletion strains, locus YLR268W, strain sec22, active compounds read low 1.03 | S. cerevisiae deletion strains, locus YLR320W, strain mms22, active compounds read low 0.98 | S. cerevisiae deletion strains, locus YLR330W, strain CHS5, active compounds read low 1.02 | S. cerevisiae deletion strains, locus YLR342W, strain FKS1 (second series), active compounds read low 1.07 | S. cerevisiae deletion strains, locus YLR342W, strain FKS1, active compounds read low 0.994 | S. cerevisiae deletion strains, locus YLR357W, strain rsc2, active compounds read low 0.985 | S. cerevisiae deletion strains, locus YLR370C, strain arc18, active compounds read low 0.991 | S. cerevisiae deletion strains, locus YLR371W, strain rom2, active compounds read low 1.02 | S. cerevisiae deletion strains, locus YLR384C, strain iki3, active compounds read low 1.01 | S. cerevisiae deletion strains, locus YLR418C, strain cdc73, active compounds read low 1.04 | S. cerevisiae deletion strains, locus YML016C, strain PPZ1, active compounds read low 1.01 | S. cerevisiae deletion strains, locus YML032C, strain rad52, active compounds read low 1.02 | S. cerevisiae deletion strains, locus YML120C, strain ndi1, active compounds read low 1 | S. cerevisiae deletion strains, locus YML124C, strain tub3, active compounds read low 1.02 | S. cerevisiae deletion strains, locus YMR058W, strain fet3, active compounds read low 0.913 | S. cerevisiae deletion strains, locus YMR078C, strain ctf18, active compounds read low 1.02 | S. cerevisiae deletion strains, locus YMR125W, strain sto1, active compounds read low 0.995 | S. cerevisiae deletion strains, locus YMR129W, active compounds read low 0.997 | S. cerevisiae deletion strains, locus YMR205C, strain PFK2, active compounds read low 1 | S. cerevisiae deletion strains, locus YMR223W, strain ubp8, active compounds read low 1.03 | S. cerevisiae deletion strains, locus YMR231W, strain pep5, active compounds read low 0.965 | S. cerevisiae deletion strains, locus YMR307W, strain GAS1, active compounds read low 1.03 | S. cerevisiae deletion strains, locus YNL067W, strain RPL9B, active compounds read low 1.02 | S. cerevisiae deletion strains, locus YNL071W, strain lat1, active compounds read low 0.999 | S. cerevisiae deletion strains, locus YNL128W, strain TEP1, active compounds read low 1.02 | S. cerevisiae deletion strains, locus YNL153C, strain GIM3, active compounds read low 1.02 | S. cerevisiae deletion strains, locus YNL183C, strain NPR1, active compounds read low 0.906 | S. cerevisiae deletion strains, locus YNL209W, strain ssb2, active compounds read low 0.999 | S. cerevisiae deletion strains, locus YNL233W, strain BNI4, active compounds read low 1 | S. cerevisiae deletion strains, locus YNL248C, strain rpa49, active compounds read low 1 | S. cerevisiae deletion strains, locus YNL250W, strain rad50, active compounds read low 1.02 | S. cerevisiae deletion strains, locus YNL271C, strain bni1, active compounds read low 1.04 | S. cerevisiae deletion strains, locus YNL298W, strain CLA4, active compounds read low 1.02 | S. cerevisiae deletion strains, locus YNL307C, strain MCK1, active compounds read low 1.03 | S. cerevisiae deletion strains, locus YNL322C, strain KRE1 (second series), active compounds read low 0.989 | S. cerevisiae deletion strains, locus YNR049C, strain mso1, active compounds read low 0.988 | S. cerevisiae deletion strains, locus YNR052C, strain pop2, active compounds read low 1.02 | S. cerevisiae deletion strains, locus YOL012C, strain htz1 0.984 | S. cerevisiae deletion strains, locus YOL147C, strain pex11, active compounds read low 1.02 | S. cerevisiae deletion strains, locus YOR001W, strain rrp6, active compounds read low 0.974 | S. cerevisiae deletion strains, locus YOR061W, strain CKA2, active compounds read low 1.01 | S. cerevisiae deletion strains, locus YOR069W, strain VPS5, active compounds read low 1.01 | S. cerevisiae deletion strains, locus YOR070C, strain gyp1, active compounds read low 0.989 | S. cerevisiae deletion strains, locus YOR080W, strain dia2, active compounds read low 0.983 | S. cerevisiae deletion strains, locus YOR083W, strain WHI5, active compounds read low 1.01 | S. cerevisiae deletion strains, locus YOR106W, strain vam3, active compounds read low 1.04 | S. cerevisiae deletion strains, locus YOR136W, strain idh2, active compounds read low 1.03 | S. cerevisiae deletion strains, locus YOR144C, strain elg1, active compounds read low 1.02 | S. cerevisiae deletion strains, locus YOR184W, strain ser1, active compounds read low 1.02 | S. cerevisiae deletion strains, locus YOR231W, strain MKK1, active compounds read low 0.972 | S. cerevisiae deletion strains, locus YOR265W, strain rbl2, active compounds read low 0.995 | S. cerevisiae deletion strains, locus YOR270C, strain vph1, active compounds read low 1.04 | S. cerevisiae deletion strains, locus YOR290C, strain snf2, active compounds read low 1 | S. cerevisiae deletion strains, locus YOR316C, strain cot1, active compounds read low 1.02 | S. cerevisiae deletion strains, locus YPL051W, strain arl3, active compounds read low 0.982 | S. cerevisiae deletion strains, locus YPL078C, strain atp4, active compounds read low 1.01 | S. cerevisiae deletion strains, locus YPL106C, strain sse1, active compounds read low 0.975 | S. cerevisiae deletion strains, locus YPL240C, strain hsp82, active compounds read low 1 | S. cerevisiae deletion strains, locus YPL241C, strain CIN2, active compounds read low 1.01 | S. cerevisiae deletion strains, locus YPL256C, strain CLN2, active compounds read low 0.964 | S. cerevisiae deletion strains, locus YPR119W, strain clb2, active compounds read low 1.01 | S. cerevisiae deletion strains, locus YPR141C, strain kar3, active compounds read low 1.02 | S. cerevisiae deletion strains, locus YPR163C, strain tif3, active compounds read low 1.04 | S. cerevisiae deletion strains, locus YPR167C, strain met16, active compounds read low 1.03 | S. cerevisiae deletion strains, strain wtn01, active compounds read low 1.04 | S. cerevisiae strains, strain wild type, active compounds read low 1.01
